Screening data as filed in PubChem.
The list is not random: actives were taken first. Their share in the collection is about 19%.
HT1080 IDH1KD tx – qHTS for induction of synthetic lethality in tumor cells producing 2HG: qHTS for the HT-1080-IDH1KD cell line; HT-1080 IDH1 knockdown viability, ATP luminescence, 48 h; Potency, µM (doses to about 46.1 µM), usual class: cytotoxic; actives 2% (n = 360,000); AID 686971, 2013
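IDH1KD HT-1080 cells, 750/well, RPMI + 5% FBS; compound pinned after 2 h settling; 48 h, 37 °C; CellTiter-Glo luminescence; % activity normalised to DMSO and no-cell wells; curves fitted, classed by r2 and efficacy.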
DT40 TDP1 CPT – qHTS for Inhibitors of human tyrosyl-DNA phosphodiesterase 1 (TDP1): qHTS in cells in presence of CPT; AID 686979, 2013; chicken DT40 Tdp1-/-;hTDP1 cells + 20 nM CPT, ATP luminescence, 48 h; actives 12% (n = 420,000); Potency, µM (series often up to 46.2 µM), actives largely listed as inhibitors; further: nearly all actives have a fitted effect of over 55% in size
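Cell growth measured by CellTiter-Glo luminescence after a minimum 48 h, 37 C compound exposure with 20 nM CPT in Tdp1-knockout DT40 cells stably expressing hTDP1, seeded 400/well; qHTS titration format.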
ELG1 DNA repair – qHTS screen for small molecules that inhibit ELG1-dependent DNA repair in human embryonic kidney (HEK293T) cells expressing luciferase-tagged ELG1. AID 504467, 2011. HEK293T ELG1-luciferase reporter, luminescence, 16 h; DNA damage induced by 5-fluorouridine. Potency, µM (top dose mostly 46.1 µM), most hits filed as inhibitors. actives 2.3% (n = 330,000); further: nearly all actives have a fitted effect of over 55% in size
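In this reporter screen, reduction of luminescence relative to DMSO vehicle indicated activity. Compounds and 5-fluorouridine were added together to 2,000 cells per well, incubated for 16 hr at 37 °C, then developed with ONE-Glo.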
IL1B secr inh – qHTS for Inhibitors of Inflammasome Signaling: IL-1-beta AlphaLISA Primary Screen. actives 4.7% (n = 360,000). activity change, % at 57.5 µM. THP-1 LPS/ATP IL-1B secretion, AlphaLISA, 16 h; stronger effect = lower value; in the data active means activity change below about -50%; inconclusive means mostly about -30% to -49%
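Secreted IL-1B measured by AlphaLISA bead assay after 16 h compound exposure of THP-1 cells; compounds (final up to 57.5 uM) added 1 h before LPS (250 ng/mL) and ATP (1.25 mM) stimulation; lower signal means less secretion.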
TDP1 cell noCPT – qHTS for Inhibitors of human tyrosyl-DNA phosphodiesterase 1 (TDP1): qHTS in cells in absence of CPT; actives 15% (n = 420,000); Potency, µM (highest dose often 46.2 µM), hits mostly inhibitors; AID 686978, 2013; DT40 Tdp1-/- hTDP1 cells, no CPT, ATP luminescence, 48 h; further: nearly all actives have a fitted effect of over 55% in size
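Compound effects on proliferation are scored in DT40 Tdp1-/-;hTDP1 cells in the absence of CPT. ATP levels (CellTiter-Glo luminescence) are recorded after a ≥48 hr, 37 °C incubation.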
HT1080NT lethal – qHTS for induction of synthetic lethality in tumor cells producing 2HG: qHTS for the HT-1080-NT fibrosarcoma cell line; Potency, µM (doses to about 46.1 µM), hits mostly cytotoxic; actives 1.6% (n = 360,000); HT-1080-NT fibrosarcoma viability, CellTiter-Glo ATP luminescence, 48 h; AID 686970, 2013;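 further: NT is the 2HG producing partner of a matched IDH1 knockdown line; nearly all actives have a fitted effect of over 55% in size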
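HT-1080-NT fibrosarcoma cells (2HG-overproducing), 750 cells/well in RPMI with 5% FBS, dosed after 2 h and incubated 48 h at 37C. CellTiter-Glo luminescence normalized to DMSO and no-cell wells; concentration-response curves fitted and classed.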
Each line names hits and unclear results; the compound was inactive in the other large screens. Unless noted, the call rests on the fitted dose curve; in most records, active means well fitted curve in the direction sought with a large enough effect; inconclusive means small, poorly fitted or top-dose-only effect, or another doubt; inactive means no such curve, though single readings can be large; an effect the other way counts as inactive or inconclusive.

CCc1cnc2c(c1SCC(=O)NCc1ccccc1)c(=O)n(C)c(=O)n2C	DT40 TDP1 CPT 11.6µM, TDP1 cell noCPT inconclusive (no result: HT1080 IDH1KD tx, ELG1 DNA repair, IL1B secr inh, HT1080NT lethal)
CCC[C@H]1NC(=O)[C@H](C)N(C)C(=O)C(C)(C)C(=O)C(C)NC(=O)[C@H](Cc2ccc(OC)cc2)N(C)C(=O)[C@H](C(C)C)N(C)C(=O)CNC(=O)[C@H](CC(C)C)N(C)C(=O)CNC(=O)[C@H]([C@@H](C)CC)OC(=O)[C@H]1C (stereo not given in full)	HT1080 IDH1KD tx 1.03µM, DT40 TDP1 CPT 0.0326µM, ELG1 DNA repair inconclusive, TDP1 cell noCPT 0.0206µM, HT1080NT lethal 0.82µM
COc1ccc([C@H]2N[C@]3(CCCN(CC4CCCCC4)C3=O)[C@H]3C(=O)N(Cc4ccccc4)C(=O)[C@@H]23)cc1	DT40 TDP1 CPT inconclusive, TDP1 cell noCPT 20.6µM (no result: ELG1 DNA repair)
CCOc1cc(/C=C2\CCC/C(=C\c3cc(Cl)c(O)c(OCC)c3)C2=O)cc(Cl)c1O	HT1080 IDH1KD tx 5.8µM, DT40 TDP1 CPT inconclusive, ELG1 DNA repair 6.5µM, IL1B secr inh -100, TDP1 cell noCPT 6.5µM, HT1080NT lethal 7.3µM
O=C(N/N=C/c1cccnc1)c1ccc(F)cc1	ELG1 DNA repair inconclusive
C=CCN1C(=O)C(CC(=O)Nc2ccccc2)S/C1=N/c1nccs1 (stereo not given)	none
CC(C)Nc1ccc(-c2nc(-c3ccncc3)no2)cc1[N+](=O)[O-]	none (no result: HT1080 IDH1KD tx, ELG1 DNA repair, IL1B secr inh, HT1080NT lethal)
CCn1c2ccccc2c2cc(CN3CCN(S(=O)(=O)CC)CC3)ccc21	none (no result: HT1080 IDH1KD tx, DT40 TDP1 CPT, IL1B secr inh, TDP1 cell noCPT, HT1080NT lethal)
Cc1c(C(=O)O)oc2c1/C(=N\O)CC(C)(C)C2	none
CC(C)Oc1ccc(CN2CCC2(C)C(=O)Nc2cnc3ccccc3c2)cc1 (stereo not given)	DT40 TDP1 CPT 18.4µM, TDP1 cell noCPT inconclusive (no result: ELG1 DNA repair)
COc1ccc(N2CCC(CNC(=O)Nc3cccc(OC)c3)C2)cc1 (stereo not given)	DT40 TDP1 CPT inconclusive, TDP1 cell noCPT inconclusive
COC(=O)C1(C)Cc2cc(OC(C)=O)c(OC(C)=O)cc2N1 (stereo not given)	none (no result: HT1080 IDH1KD tx, DT40 TDP1 CPT, IL1B secr inh, TDP1 cell noCPT, HT1080NT lethal)
Cc1c(Cc2c(Cl)cccc2Cl)c(=O)ccn1C(C)c1ccccc1 (stereo not given)	HT1080 IDH1KD tx inconclusive, DT40 TDP1 CPT inconclusive, TDP1 cell noCPT inconclusive
O=C(NCc1ccc(F)cc1)c1cc(C2CCCCN2C(=O)OCCF)on1 (stereo not given)	DT40 TDP1 CPT inconclusive, TDP1 cell noCPT inconclusive (no result: ELG1 DNA repair)
CCCCNc1ccc(C(=O)OCCOCCOCCOCCOCCOCCOCCOCCOCCOC)cc1	DT40 TDP1 CPT inconclusive, HT1080NT lethal inconclusive
CCNC(=S)N(Cc1ccco1)Cc1cc2cc(OCC)ccc2[nH]c1=O	DT40 TDP1 CPT inconclusive, ELG1 DNA repair inconclusive, TDP1 cell noCPT inconclusive
COc1ccc(C2C3=C(CC(C)(C)CC3=O)Oc3ncn(Cc4ccco4)c(=N)c32)cc1 (stereo not given)	HT1080 IDH1KD tx inconclusive, IL1B secr inh -60
S=C(NCc1ccc2c(c1)OCO2)Nc1ccc(-c2nc3ccccc3[nH]2)cc1	HT1080 IDH1KD tx inconclusive, DT40 TDP1 CPT 21µM, ELG1 DNA repair inconclusive, IL1B secr inh inconclusive, TDP1 cell noCPT 18µM, HT1080NT lethal inconclusive
Cc1cccc(-c2nc3c(s2)CCc2onc(-c4ccc(Br)cc4)c2-3)c1	none
OC(COCc1ccc2c(c1)OCO2)CN1CCC(Cc2ccccc2)CC1 (stereo not given)	HT1080 IDH1KD tx inconclusive, DT40 TDP1 CPT inconclusive, IL1B secr inh -71.1, TDP1 cell noCPT inconclusive
Cc1nc(C)c(C(=O)N(c2ccccc2F)C(C(=O)NCC2CCCO2)c2ccccc2)s1 (stereo not given)	DT40 TDP1 CPT 26µM, TDP1 cell noCPT inconclusive
CCc1ccccc1NC(=S)NCC1CCN(c2ccc(OC)cc2)C1 (stereo not given)	DT40 TDP1 CPT inconclusive, TDP1 cell noCPT 20.6µM, HT1080NT lethal inconclusive
COc1ccc(/C=C/C(=O)N2CCCc3ccccc32)cc1	DT40 TDP1 CPT 25.9µM, ELG1 DNA repair inconclusive, TDP1 cell noCPT 23.1µM
Cc1ccc(COC(=O)c2cc(S(=O)(=O)N3CCCCC3)ccc2N2CCOCC2)cc1	DT40 TDP1 CPT inconclusive, ELG1 DNA repair inconclusive, TDP1 cell noCPT 25.9µM
